Consider 46 compounds from PubChem BioAssay AID624354 (Sanford-Burnham Center for Chemical Genomics, 2012).

Among all 360,000 compounds or so, about 3,800 (1.1%) were called active. The entries come from a sample that favours actives as a whole. Unmarked numbers belong to inactive results.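 Rule for the calls: active = compounds causing at least 50% loss of cell viability in the single-dose screen, relative to plate controls; inactive = the rest.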

The test is described as follows: TRAIL-exposed caspase-8 expressing cell killing – NB7+C8 cells, ATPlite luminescence, TRAIL sensitizer project, primary screen (AID 624354). As to conditions: at 10 µM, active compounds read high.
On to `CCCCCc1c(-c2cccc(Br)c2)ncn1CCc1ccccc1OC`, for which the inhibition (viability loss, TRAIL sensitization) is 23.2%.

As to `COC(=O)c1ccc(C2C3=C(Nc4nnnn42)c2ccccc2OC3)cc1` (stereo unspecified), the inhibition (viability loss, TRAIL sensitization) is -2.52%.

Turning to `CC(C(=O)Nc1ccccc1-c1ccccc1)N1CCOCC1` (stereo unspecified), the inhibition (viability loss, TRAIL sensitization) is -42%.

As for `O=C(/C=C/c1ccc([N+](=O)[O-])o1)NNC(=O)c1ccc(F)cc1`, the inhibition (viability loss, TRAIL sensitization) was 32.1%.

With `CN1OC[C@@H]2CN(C(=O)c3ccc(-c4ccccc4)cc3)[C@H](c3ccc(-c4cccc(F)c4)cc3)C[C@@H]21`, the inhibition (viability loss, TRAIL sensitization) was -16.6%.

As for `C#Cc1cc(N2CCN(C(=O)c3ccoc3)CC2)n2nc(-c3cccc(Cl)c3)cc2n1`, the inhibition (viability loss, TRAIL sensitization) is 91.7% (active).

On to `COc1nnc(-c2ccc(C)c(S(=O)(=O)N(C)C)c2)c2ccccc12`, for which the inhibition (viability loss, TRAIL sensitization) is -6.56%.

On to `COc1cccc2c1OCC(C(=O)NCc1ccc(Cl)cc1Cl)=C2`, for which the inhibition (viability loss, TRAIL sensitization) was 12.2%.

Turning to `COc1ccc(N2CCN(C(=O)C3CCN(S(=O)(=O)c4ccc(C)cc4)CC3)CC2)cc1`, the inhibition (viability loss, TRAIL sensitization) is -4.63%.

Take `COc1ccc(-c2ccnc(SCC(=O)N3CCOCC3)n2)cc1`: the inhibition (viability loss, TRAIL sensitization) is 28%.

For the compound `CSCc1ccc(C(=O)Nc2cc(C)cc(C)c2)cc1`, the inhibition (viability loss, TRAIL sensitization) was 66.6% (active).

Consider `Cc1cnc(NC(=O)c2ccccn2)s1`, for which the inhibition (viability loss, TRAIL sensitization) is 56% (active).

Turning to `O=C1OCCN1C(=O)[C@H]1[C@H](c2ccc(Cl)cc2)C(c2cccc(Cl)c2)=NN1c1ccc(Br)cc1`, the inhibition (viability loss, TRAIL sensitization) is -0.36%.

As for `O=C(CN1C(=O)NC2(CCOc3ccccc32)C1=O)Nc1cccc([N+](=O)[O-])c1` (stereo unspecified), the inhibition (viability loss, TRAIL sensitization) was -2.91%.

As to `COC(=O)/C(=C\Nc1ccccc1)NC(=O)c1ccc(Cl)cc1Cl`, the inhibition (viability loss, TRAIL sensitization) is 10.1%.

Consider `Cc1ccc(CN2CCN(Cc3cccc(C)n3)CC2CCO)cc1` (stereo unspecified), for which the inhibition (viability loss, TRAIL sensitization) is 0.251%.

Turning to `CCN(C(=O)COc1ccc(C(=O)c2ccccc2)cc1)c1ccccc1`, the inhibition (viability loss, TRAIL sensitization) is 5.81%.

Take `COC(C)(C)[C@]12CC(O)(C(C)C)ON1[C@H]1CCCCC1N2O` (stereo partly specified): the inhibition (viability loss, TRAIL sensitization) is -21.2%.

Consider `Cc1ccccc1S(=O)(=O)NC(=O)C1(C)CCN1C(=O)C1(c2ccc(Cl)cc2)CC1` (stereo unspecified), for which the inhibition (viability loss, TRAIL sensitization) is -8.57%.

`CC(C)Nc1ccc(-n2nc3ccccc3[n+]2[O-])cc1`: the inhibition (viability loss, TRAIL sensitization) is 54.6% (active).

For the compound `CCn1cc(-c2cc(C(=O)O)on2)c(C)n1`, the inhibition (viability loss, TRAIL sensitization) was -6.48%.

Turning to `CC(C)(C)Oc1ccccc1Nc1nc(NCCO)nc(N2CCCC2)n1`, the inhibition (viability loss, TRAIL sensitization) is -17.8%.

For `CC1CC(C)CN(CC(=O)N2c3ccccc3CCc3ccccc32)C1` (stereo unspecified), the inhibition (viability loss, TRAIL sensitization) is -22.2%.

With `Cc1ccc(-c2nc3ccc(Br)cn3c2Cc2ccccc2C(F)(F)F)cc1`, the inhibition (viability loss, TRAIL sensitization) is 12.7%.

Take `O=C(Nc1cccc2c1N(C(=O)c1ccco1)CCC2)c1ccco1`: the inhibition (viability loss, TRAIL sensitization) is -4.17%.

As for `O=C(NCC(O)c1nc2ccccc2[nH]1)c1ccc(Br)cc1` (stereo unspecified), the inhibition (viability loss, TRAIL sensitization) was -0.934%.

On to `CCN(C(=O)CN1C(=O)/C(=C/c2ccc(F)cc2)SC1=S)C1CCS(=O)(=O)C1` (stereo unspecified), for which the inhibition (viability loss, TRAIL sensitization) was -9.46%.

Consider `Cc1cccc(C(=O)OC(C)C(=O)NC2CCCc3ccccc32)c1O` (stereo unspecified), for which the inhibition (viability loss, TRAIL sensitization) was 12.2%.

As for `COC(=O)c1ccc(OC(=O)c2cnccn2)cc1`, the inhibition (viability loss, TRAIL sensitization) was 6.75%.

With `COc1cc2c(cc1OC)CN(C(=O)c1cc(S(=O)(=O)N3CCCCC3)ccc1Cl)CC2`, the inhibition (viability loss, TRAIL sensitization) is 1.71%.

Take `Cc1ccc(-n2cc3ccc([N+](=O)[O-])cc3n2)cc1`: the inhibition (viability loss, TRAIL sensitization) was 25.5%.

For `COc1ccc(-n2cnc3cc(NCc4ccco4)ccc32)cc1`, the inhibition (viability loss, TRAIL sensitization) was 16.5%.

Consider `Clc1ccc(COn2c(-c3ccc(Cl)cc3Cl)nc3ncccc32)cc1`, for which the inhibition (viability loss, TRAIL sensitization) is 7.77%.

Take `O=C(Cc1ccccc1)N1CCN(S(=O)(=O)c2ccc([N+](=O)[O-])cc2)CC1`: the inhibition (viability loss, TRAIL sensitization) was -7.16%.

As for `CN(C)NC(=O)C(NC(=O)c1ccc(N)cc1)C12CC3CC(CC(C3)C1)C2` (stereo unspecified), the inhibition (viability loss, TRAIL sensitization) is -0.166%.

Turning to `CCCCC(O)(CCCC)C(=O)NN(C(=O)CCl)c1ccccc1`, the inhibition (viability loss, TRAIL sensitization) was 82.8% (active).

Regarding `CC(=O)NNc1cc(=O)c2c(=O)n(C)c(=O)n(C)c2[nH]1`, the inhibition (viability loss, TRAIL sensitization) is 7.17%.

For `Cc1cc(N=Nc2ccc3ccccc3c2)ccc1O`, the inhibition (viability loss, TRAIL sensitization) is 55.4% (active).

Take `O=C(C[C@H]1C/C=C\C[C@@H](NC(=O)OCC2c3ccccc3-c3ccccc32)C(=O)O[C@@H](c2ccccc2)CNC1=O)N[C@H](CO)Cc1ccccc1`: the inhibition (viability loss, TRAIL sensitization) is 73.9% (active).

As for `CCOc1ccc(CCNC(=O)COC(=O)CCS(=O)(=O)c2ccc(C)cc2)cc1OCC`, the inhibition (viability loss, TRAIL sensitization) was 6.55%.

`Cc1c(Nc2nc3ccccc3nc2NS(=O)(=O)c2cccs2)c(=O)n(-c2ccccc2)n1C`: the inhibition (viability loss, TRAIL sensitization) is -7.01%.

On to `COc1ccc(CN2C[C@H]3CON(C)[C@H]3C[C@H]2c2ccc(-c3cccc(F)c3)cc2)cc1`, for which the inhibition (viability loss, TRAIL sensitization) is 17%.

As for `O=C(Nc1nnc(Cc2ccc(Cl)cc2)s1)c1cccnc1`, the inhibition (viability loss, TRAIL sensitization) was 2.47%.

As for `CCN1CCC2(CCN(Cc3cn[nH]c3-c3ccc(OC)c(F)c3)C2)C1` (stereo unspecified), the inhibition (viability loss, TRAIL sensitization) is -3.56%.

For the compound `CCC(C)c1ccc(O)c(/C=N/O)c1` (stereo unspecified), the inhibition (viability loss, TRAIL sensitization) was 51% (active).

As for `CCOC(=O)CCc1c(C)c2ccc(OCc3nn[nH]n3)c(C)c2oc1=O`, the inhibition (viability loss, TRAIL sensitization) is -5.29%.
